{"source": "PubChem BioAssay AID504850", "about": "(National Center for Advancing Translational Sciences (NCATS), 2011)", "note": "Several values for one entry are separate records, joined by “and”; a condition that tells them apart may be missing. Equal values may be shown once. The campaign covered roughly 2,300 compounds. About 1,200 (52%) were called active. About 34% were inconclusive and are not listed. Calls come from the whole dose curve; as a rule, active = well fitted inhibition curve with a large enough effect; inconclusive = small, poorly fitted or top-dose-only effect, or effect the other way; inactive = no such curve, though single readings can be large or run the other way. So high a share suggests a set chosen from earlier hits. The list shows a part of the results. % is set by controls: 0 for no effect and ±100 for the full control effect; potency is the fitted concentration of half-maximal effect.", "data": [{"assay": "Confirmation screen for delayed death inhibitors of the malarial parasite plastid, 48 hour incubation; note: nearly all actives have a fitted effect of over 65% in size", "conditions": "P. falciparum-infected erythrocytes, luciferase growth; series mostly up to 28.7 µM; activity change, negative = inhibition: at the top concentration", "description": "The goal of this screen is to discover new antimalarial compounds that act by inhibiting the development of the apicoplast in the malarial parasite Plasmodium falciparum. The biochemical processes that make this organelle essential for erythrocytic stage parasites are not well understood. However, antibiotics, such as azithromycin and tetracycline, which target the apicoplast translational machinery, have a potent antimalarial effect. […] We have developed a cell-based assay that measures parasite growth based on the expression of an integrated copy of a firefly luciferase reporter. To detect small molecules that cause this \"delayed death phenotype, erythrocytes infected with the luciferase-expressing parasites were incubated with compounds for either one or two generations, corresponding to 48 and 96 hours, respectively. Compounds that inhibit parasite growth in the second generation, but not the first, should be enriched in antimalarials that target the apicoplast. Growth inhibition is detected by a decrease in luciferase activity. MLPCN Grant: R21 NS059500 Assay Provider: David Fidock and Eric Ekland, Columbia University Keywords: NIH Roadmap, MLPCN, MLI, MLSMR, qHTS, NCGC, qHTS, malaria, luciferase, viability\nFour microliters of culture medium (RPMI 1640 with 0.5% w/v Albumax (GIBCO), 24 mM sodium bicarbonate and 10 ug/mL gentamycin) were dispensed by a Multi-drop Combi into white solid 1536-well plates (Grenier) and 23 nL compound was added by a pin tool. Four microliters of infected erythrocytes (2% hematocrit, 0.1% parasitemia final concentration) in culture medium were dispensed and the plates incubated for 48 hours at 37 C in 5% CO2. Two microliters of luciferase detection reagent was added and luminescence was detected by a ViewLux (PerkinElmer) reader.", "values": [{"smiles": "O=C(/C=C/c1cccs1)c1cc(Cl)ccc1OC(=O)N1CCOCC1", "Potency": "14.1 µM (active)"}, {"smiles": "O=C1NC(=O)N(c2ccccc2)C(=O)/C1=C/C=C/c1ccco1", "activity change, negative = inhibition": "-14.3% (inactive)"}, {"smiles": "CCN1CCN(Cc2nc3ccc([N+](=O)[O-])cc3c(=O)n2-c2ccccc2F)CC1", "activity change, negative = inhibition": "6.69% (inactive)"}, {"smiles": "O=[N+]([O-])c1cccc2c([As](=O)(O)O)cccc12", "Potency": "3.55 µM (active)"}, {"smiles": "C[n+]1c2cc(N)ccc2cc2ccc(N)cc21", "Potency": "1 µM (active)"}, {"smiles": "COC(=O)C1=C(c2ccc(F)cc2OCc2ccccc2)C[C@@H]2CC[C@H]1N2C(=O)NCc1ccccc1Br", "Potency": "1.78 µM (active)"}, {"smiles": "Cn1c(=O)oc2cc(NC(=O)CCl)ccc21", "Potency": "0.794 µM (active)"}, {"smiles": "CC[C@H]1CN2CCc3cc(OC)c(OC)cc3[C@H]2C[C@@H]1C[C@@H]1NCCc2cc(OC)c(OC)cc21", "Potency": "0.562 µM (active)"}, {"smiles": "C[C@H]1C[C@@H](C)C(=O)[C@@H]([C@H](O)CC2CC(=O)NC(=O)C2)C1", "Potency": "0.0794 µM (active)"}, {"smiles": "Cc1cc2ccccn2c1C(C[N+](=O)[O-])c1c(F)cccc1Cl", "note": "(configuration not stated)", "Potency": "12.6 µM (active)"}, {"smiles": "CCOC(=O)COc1ccc2c(c1)c(C(C)=O)c(C)n2Cc1ccccc1", "activity change, negative = inhibition": "-25.7% (inactive)"}, {"smiles": "CC(C)c1oc(=O)cc2c1[C@@H](O)[C@H]1OC(=O)[C@@]3(C)CC[C@@H](O)[C@@]2(C)C13", "note": "(some centres not stated)", "Potency": "8.91 µM (active)"}, {"smiles": "CCCCN=C[C@]12CCC(O)CC1(O)CCC1[C@@H]2CC[C@]2(C)[C@H](C3C=CC(=O)O3)CCC12O", "note": "(some centres not stated)", "activity change, negative = inhibition": "-20.3% (inactive)"}, {"smiles": "COc1cc(C(=O)N/N=C/C23CC[C@@H](O)CC2(O)CC[C@@H]2[C@@H]3CCC3(C)C(C4=CC(=O)OC4)CCC23O)ccc1O", "note": "(some centres not stated)", "activity change, negative = inhibition": "-13.3% (inactive)"}, {"smiles": "CC(C)c1ccc(N2C(=O)NC(=O)/C(=C\\C=C\\c3ccco3)C2=O)cc1", "activity change, negative = inhibition": "-10.9% (inactive)"}, {"smiles": "CC(C)CCOP(N)(=O)Oc1ccccc1", "note": "(configuration not stated)", "Potency": "4.47 µM (active)"}, {"smiles": "CN1C[C@H](C(=O)N[C@]2(C)O[C@@]3(O)[C@@H]4CCCN4C(=O)[C@H](Cc4ccccc4)N3C2=O)C[C@@H]2c3cccc4[nH]cc(c34)C[C@H]21", "Potency": "2.82 µM (active)"}, {"smiles": "C=C1C(O)[C@@H]2O[C@]3(CC[C@H](/C=C/C(C)[C@@H]4CC(C)=CC5(O[C@H](C[C@@](C)(O)C(=O)O)CCC5O)O4)O3)CC[C@H]2O[C@@H]1C(O)CC(C)[C@H]1OC2(CCCCO2)CCC1C", "note": "(some centres not stated)", "Potency": "0.0891 µM (active)"}, {"smiles": "CCCNS(=O)(=O)c1ccc(OCC(=O)N2CCN(Cc3ccc4c(c3)OCO4)CC2)c(C)c1", "Potency": "12.6 µM (active)"}, {"smiles": "C[C@@H]1CC[C@H]2[C@@H](C)C(=O)O[C@@H]3O[C@@]4(C)CC[C@@H]1[C@]32OO4", "Potency": "0.0794 µM (active)"}, {"smiles": "Cn1cc([N+](=O)[O-])c(C(=O)Nc2ccc3c(C(F)(F)F)cc(=O)oc3c2)n1", "activity change, negative = inhibition": "15.8% (inactive)"}, {"smiles": "O=C(NC1CC2CCCC(C1)N2)c1ccccc1", "note": "(configuration not stated)", "Potency": "10 µM (active)"}, {"smiles": "C[C@@H]1C[C@@H]2O[C@H]2/C=C\\C=C\\C(=O)Cc2c(Cl)c(O)cc(O)c2C(=O)O1", "Potency": "7.08 µM (active)"}, {"smiles": "C[C@]12CCC3C(CCC4=CC(O)CC[C@@]43/C=N/O)C1(O)CCC2C1=CC(=O)OC1", "note": "(some centres not stated)", "activity change, negative = inhibition": "-24% (inactive)"}, {"smiles": "CC[C@H]1CN2CCc3cc(OC)c(OC)cc3[C@@H]2C[C@@H]1C[C@H]1NCCc2cc(OC)c(OC)cc21", "Potency": "0.316 µM (active)"}, {"smiles": "CN(C)c1ccc(C(=O)N/N=C/C23CC[C@@H](O)CC2(O)CC[C@@H]2[C@@H]3CCC3(C)C(C4=CC(=O)OC4)CCC23O)cc1", "note": "(some centres not stated)", "Potency": "12.6 µM (active)"}, {"smiles": "COC(=O)C1=C(c2ccccc2OCc2ccccc2)C[C@@H]2CC[C@H]1N2C(=O)NCCOc1ccc(OC)cc1", "Potency": "12.6 µM (active)"}, {"smiles": "C[C@@H]1C[C@@H]([C@H](O)CC2CC(=O)NC(=O)C2)C(=O)[C@@H](C)C1", "Potency": "0.891 µM (active)"}, {"smiles": "CCn1c(=O)oc2cc(NC(=O)CCl)ccc21", "Potency": "2.24 µM (active)"}, {"smiles": "COC(=O)c1nc(-c2ccc3c(n2)C(=O)C(N)=C(OC)C3=O)c(N)c(-c2ccc(OC)c(OC)c2O)c1C", "Potency": "0.562 µM (active)"}, {"smiles": "Cn1c(O)c(C=NC2C(=O)C3(C)CCC2C3(C)C)c(=O)n(C)c1=O", "note": "(configuration not stated)", "activity change, negative = inhibition": "-0.717% (inactive)"}, {"smiles": "CCOc1cc2c(cc1OCC)-n1cccc1C(c1ccccc1F)NC2", "note": "(configuration not stated)", "Potency": "10 µM (active)"}, {"smiles": "C=CCn1c(O)c(N=Nc2c(C)n(C)n(-c3ccccc3)c2=O)c(=O)[nH]c1=S", "Potency": "11.2 µM (active)"}, {"smiles": "O=C1/C(=C/c2ccccc2)C[C@@]2(O)[C@H]3Cc4ccc(O)c5c4[C@@]2(CCN3CC2CC2)C1O5", "note": "(some centres not stated)", "Potency": "5.01 µM (active)"}, {"smiles": "CC(=O)N1CC(=O)Nc2ccc(Cl)cc2C1c1ccccc1", "note": "(configuration not stated)", "activity change, negative = inhibition": "-10.3% (inactive)"}, {"smiles": "O=C(CCl)Nc1nccs1", "Potency": "5.01 µM (active)"}, {"smiles": "C=C1C(=O)O[C@H]2C[C@@H](C)[C@@H]3C=CC(=O)[C@@]3(C)C[C@H]12", "Potency": "2 µM (active)"}, {"smiles": "C[n+]1c(-c2ccccc2)cc(-c2ccc(Cl)cc2)cc1-c1ccccc1", "Potency": "2 µM (active)"}, {"smiles": "Oc1ccc(-[n+]2c(-c3ccccc3)cc(-c3ccccc3)cc2-c2ccccc2)cc1", "Potency": "0.708 µM (active)"}, {"smiles": "C[C@@H]1O[C@@H](O[C@H]2C[C@@H](O)[C@]3(CO)[C@@H]4C(CC[C@]3(O)C2)[C@@]2(O)CC[C@H](C3COC(=O)C3)[C@@]2(C)C[C@H]4O)[C@H](O)[C@H](O)[C@H]1O", "note": "(some centres not stated)", "activity change, negative = inhibition": "-14.7% (inactive)"}, {"smiles": "Fc1ccc(C[n+]2c(-c3ccccc3)cc(-c3ccccc3)cc2-c2ccccc2)cc1", "Potency": "2.82 µM (active)"}, {"smiles": "CCN(CC)Cc1cc(Nc2ccnc3cc(Cl)ccc23)ccc1O", "Potency": "79.4 nM (active) and 22.4 nM (active)"}, {"smiles": "COc1ccc(-c2cc(-c3ccccc3)[n+](C)c(-c3ccccc3)c2)cc1", "Potency": "3.16 µM (active)"}, {"smiles": "Cc1ccc(N2C(=O)NC(=O)/C(=C\\C=C\\c3ccco3)C2=O)cc1", "activity change, negative = inhibition": "-20.3% (inactive)"}, {"smiles": "CN1C2CCC1/C(=C/c1ccccn1)C(=O)/C2=C\\c1ccccn1", "Potency": "0.251 µM (active)"}, {"smiles": "C=C[C@H]1CN2CC[C@H]1C[C@@H]2[C@@H](O)c1ccnc2ccccc12", "Potency": "0.251 µM (active)"}, {"smiles": "Cc1ccc(C(C)C)c(OCC(=O)N2CCN(Cc3nc4cc([N+](=O)[O-])ccc4n3C)CC2)c1", "activity change, negative = inhibition": "-9.32% (inactive)"}, {"smiles": "COc1ccc(Cn2c(N)c(C(=O)NCc3ccco3)c3nc4ccccc4nc32)cc1", "Potency": "3.98 µM (active)"}, {"smiles": "O=c1oc2ccccc2c(O)c1[C@H]1c2ccc(O)cc2Oc2c1c(=O)oc1ccccc21", "activity change, negative = inhibition": "-10% (inactive)"}, {"smiles": "O=[N+]([O-])c1ccc(NC2CCCC2)c2ccncc12", "activity change, negative = inhibition": "-2.56% (inactive)"}, {"smiles": "C[C@@H]1CC[C@H]2[C@@H](C)C(=O)O[C@@H]3OC4(C)CC[C@@H]1C32OO4", "note": "(some centres not stated)", "Potency": "0.0447 µM (active)"}, {"smiles": "CCC(C(=O)N1CCC2(CC1)OCCO2)n1c2ccccc2c2nc(=O)cc(C)n21", "note": "(configuration not stated)", "Potency": "11.2 µM (active)"}, {"smiles": "CCCCCCn1c(=O)c(C(=O)Nc2ncccc2O)c(O)c2ccccc21", "activity change, negative = inhibition": "-9.27% (inactive)"}, {"smiles": "C=C1C(=O)O[C@@H]2C[C@@H](C)[C@@H]3C=CC(=O)[C@@]3(C)[C@@H](OC(=O)CC(=O)O[C@H]3[C@@H]4C(=C)C(=O)O[C@@H]4C[C@@H](C)[C@@H]4C=CC(=O)[C@]43C)[C@H]12", "Potency": "0.398 µM (active)"}, {"smiles": "C=C1C(=O)O[C@@H]2C[C@@H](C)[C@@H]3C=CC(=O)[C@@]3(C)[C@@H](O)[C@H]12", "Potency": "1.58 µM (active)"}, {"smiles": "CC[C@H]1CN2CCc3cc(OC)c(OC)cc3C2C[C@@H]1C[C@H]1NCCc2cc(OC)c(OC)cc21", "note": "(some centres not stated)", "Potency": "0.0501 µM (active)"}, {"smiles": "CN(C)[C@@H]1C(=O)C(C(N)=O)=C(O)[C@@]2(O)C(=O)C3=C(O)c4c(O)cccc4[C@@](C)(O)C3[C@H](O)C12", "note": "(some centres not stated)", "Potency": "5.01 µM (active)"}, {"smiles": "CCOP(=O)(OCC)C(O)c1ccc(OC)cc1OC", "note": "(configuration not stated)", "activity change, negative = inhibition": "-11.5% (inactive)"}, {"smiles": "Clc1ccccc1CN1CCNCC1", "activity change, negative = inhibition": "-9.24% (inactive)"}, {"smiles": "COc1ccc(C(=O)N/N=C/C23CC[C@@H](O)CC2(O)CC[C@@H]2[C@@H]3CCC3(C)C(C4=CC(=O)OC4)CCC23O)cc1", "note": "(some centres not stated)", "activity change, negative = inhibition": "-16% (inactive)"}, {"smiles": "CC[n+]1c(-c2ccccc2)c2cc(N)ccc2c2ccc(N)cc21", "Potency": "1 µM (active)"}, {"smiles": "CN1CCc2cc3c(c4c2C1Cc1ccccc1-4)OCO3", "note": "(configuration not stated)", "Potency": "0.562 µM (active)"}]}]}
